Assay outcomes: PubChem BioAssay, National Center for Advancing Translational Sciences (NCATS)
HttQ103 aggreg – inhibitors of mutant huntingtin aggregate formation in PC12 cells. 1.1% of 220,000 active. PC12 HttQ103-GFP aggregates, Acumen cytometry, 40 h. Potency, µM (series often up to 46.1 µM), inactives show at the highest dose activity change, negative = inhibition, hits mostly inhibitors; further: potency means the concentration at half of the fitted maximal effect; on the % scale 0 is the no-effect control and ±100 the full control effect; nearly all actives have a fitted effect of over 60% in size
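Quantitative HTS on tebufenozide-induced (100 nM) PC12 cells stably expressing polyQ103 Huntingtin exon 1–GFP. Reduction of bright GFP aggregates, detected by laser scanning cytometry after lysis, identified actives across the titration.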
PNC inhibitor – perinucleolar compartment assembly inhibition | PC3M PTB-GFP, PNC prevalence imaging, 16 h; stronger effect = lower value | 3.1% of 140,000 active | activity change (PNC), negative = inhibition, % at 10 µM | AID 2417;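 active means readout at or below -70, meaning at least 70% loss of cells showing the perinucleolar compartment, a nuclear body marking cancer cells; inconclusive means readout between -30 and a set limit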;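 further: plate controls were DMSO wells for no effect and camptothecin positive control wells for full effect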
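Compounds are pinned in duplicate onto adhered PC3M cells stably expressing GFP-tagged PTB and incubated 16 h at 37 C. Cells are then fixed, nuclei stained with Hoechst, and PNC-positive cells counted.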
ALDH1A1 inh – ALDH1A1 (human) enzyme inhibition | 7.3% of 220,000 active | Purified ALDH1A1, NADH fluorescence, propionaldehyde substrate | AID 1030 | P00352 | Potency, µM (top dose mostly 75.3 µM), for the others: at the top dose activity, negative = inhibition, most hits filed as inhibitors; active means well fitted inhibition curve with a large enough effect, not every such curve was filed as active; inconclusive means small, poorly fitted or top-dose-only effect, or another doubt; inactive means no such curve, though single readings can be large or run the other way;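 further: potency means the concentration at half of the fitted maximal effect; plate controls were no enzyme wells and a reference inhibitor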
Target sequence (P00352 whole entry, looked up): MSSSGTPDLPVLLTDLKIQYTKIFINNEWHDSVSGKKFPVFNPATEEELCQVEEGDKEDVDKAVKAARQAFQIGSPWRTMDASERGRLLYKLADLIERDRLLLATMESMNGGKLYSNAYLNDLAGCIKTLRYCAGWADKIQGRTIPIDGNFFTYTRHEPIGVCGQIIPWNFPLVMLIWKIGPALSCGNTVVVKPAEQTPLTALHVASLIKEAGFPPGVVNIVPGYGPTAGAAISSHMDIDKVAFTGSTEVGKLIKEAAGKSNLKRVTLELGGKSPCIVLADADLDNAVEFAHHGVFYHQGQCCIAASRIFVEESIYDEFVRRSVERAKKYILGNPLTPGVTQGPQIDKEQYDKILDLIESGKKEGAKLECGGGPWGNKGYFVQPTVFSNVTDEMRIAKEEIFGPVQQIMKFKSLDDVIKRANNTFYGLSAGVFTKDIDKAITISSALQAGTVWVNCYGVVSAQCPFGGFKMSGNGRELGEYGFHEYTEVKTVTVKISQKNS
HPGD block – inhibitors of human 15-hydroxyprostaglandin dehydrogenase (HPGD). Potency, µM, for inactives: at the top dose activity change, negative = inhibition, usual class: inhibitors. P15428. 4.3% of 150,000 active. purified HPGD, NADH fluorescence kinetic, PGE2 substrate. AID 894; active means well fitted inhibition curve with a large enough effect, not every such curve was filed as active; inconclusive means small, poorly fitted or top-dose-only effect, or another doubt; inactive means no such curve, though single readings can be large or run the other way; further: potency means the concentration at half of the fitted maximal effect; on the % scale 0 is the no-effect control and ±100 the full control effect
Target sequence (P15428 whole entry, looked up): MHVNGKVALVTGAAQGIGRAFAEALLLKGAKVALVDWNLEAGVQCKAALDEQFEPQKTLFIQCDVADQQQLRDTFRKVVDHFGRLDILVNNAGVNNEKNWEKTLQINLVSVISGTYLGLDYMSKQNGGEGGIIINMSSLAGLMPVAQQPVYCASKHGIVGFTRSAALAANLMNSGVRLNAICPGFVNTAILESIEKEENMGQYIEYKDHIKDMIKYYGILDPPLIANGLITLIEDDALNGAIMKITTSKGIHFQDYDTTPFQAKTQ
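NADH formation kinetics: reaction with 30 uM PGE2 and 1 mM NAD+ (final), 20 nM enzyme, Tris-HCl pH 8 with Tween 20, after 15 min compound preincubation at room temperature. Fluorescence change, last versus first of five reads.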
CBFb RUNX1 block – CBF-beta/RUNX1 interaction disruption | Q01196+Q13951 | AlphaScreen CBFb-His/RUNX1-biotin binding, biochemical | 230,000 tested, under 10 active | Potency, µM (top dose mostly 59.8 µM), without a hit: at the top dose activity, negative = inhibition, most hits filed as inhibitors; further: % of control where 0% means no effect
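AlphaScreen binding: CBFb-His and RUNX1-biotin (30 nM each) preincubated 20 min, compound added for 15 min, then nickel and streptavidin beads for 90 min, all at room temperature. Disruption of the interaction by any mechanism counts as activity.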
HTT ATP protect – Huntington cell model cytoprotection by ATP luminescence; PC12 HTT-Q103 induced, cytoprotection, ATP luminescence, 40 h; Potency, µM (doses to about 56.4 µM), inactives show cytoprotection (ATP increase), actives largely listed as activators; 0.14% of 230,000 active; AID 1471; further: potency means the concentration at half of the fitted maximal effect; % of control where 0% means no effect; nearly all actives have a fitted effect of over 45% in size
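Compounds added alongside 100 nM tebufenozide, which induces toxic Q103 huntingtin exon 1-GFP in stable PC12 cells; surviving cells quantified by luminescent ATP measurement. Medium: phenol red-free DMEM, 5% equine and 5% calf serum.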
An asterisk follows results filed as active; ? = inconclusive; · = no result given; [ ] = dose if it differs, or a comment. Hits are enriched below; roughly 11% of the tested compounds scored in any of these assays. Unless noted, the call rests on the fitted dose curve; in most records, active means well fitted curve in the direction sought with a large enough effect; inconclusive means small, poorly fitted or top-dose-only effect, or another doubt; inactive means no such curve, though single readings can be large; an effect the other way counts as inactive or inconclusive.

SMILES	HttQ103 aggreg	PNC inhibitor	ALDH1A1 inh	HPGD block	CBFb RUNX1 block	HTT ATP protect
COc1ccc(Cl)cc1NC(=O)CN1CCc2ccccc21	-20%	·	7.9µM*	·	-3%	-42%
O=c1c([N+](=O)[O-])c(N2CCCCCC2)c2ccccc2n1-c1ccccc1	18%	-7	2%	-4%	8%	10%[10 µM]
CN1CCN(c2cnn(-c3ccccc3)c(=O)c2Br)CC1	1%	·	5%	·	4%	·
COc1ccc(CCNC(=S)Nc2cccc3ccccc23)cc1	3%	-2	22µM*	-8%	-18%	10%[10 µM]
CC(=O)NS(=O)(=O)c1ccc(NC(=O)c2ccccc2F)cc1	-17%	11	-8%	-7%	1%	2%[10 µM]
COc1cc(-c2nnc3n(CCc4ccccc4)c(=O)c4ccccc4n23)cc(OC)c1OC	7%	?	0.22µM*	-27%	14%	·
COc1ccccc1C(=O)NCC1(c2ccccc2)CCCC1	·	·	?	·	10%	·
N/C(=N\OC(=O)COc1ccccc1)c1cccnc1	-10%	-2	-5%	-3%	16%	32%
COC(=O)C1(C(=O)OC)C/C=C\C/C=C\c2ccccc2[C@@H]1C[N+](=O)[O-]	·	·	2%	-5%	-28%	6%
N#CCCn1c(=O)c(-c2ccc(Cl)cc2)nc2cnc(N3CCNCC3)nc21	·	·	?	·	·	-91%
COc1cccc(CN(C)C(=O)c2ccc3nccnc3c2)c1	21%[9.22 µM]	23	2%	28µM*	-13%	3%
CCn1nnnc1SCC(=O)N1c2ccccc2CCc2ccccc21	7%	?	2µM*	-7%	2%	5%[10 µM]
Nn1c(SC/C=C/c2ccccc2)nnc1-c1cccnc1	-21%	43	13µM*	-11%	-5%	7%[0.074 µM]
Cc1ccc(/C=C/C(=O)Nc2ccc(S(N)(=O)=O)cc2)o1	-1%[9.22 µM]	·	25µM*	·	0%	0%[10 µM]
Cc1ccc2nc(NC(=O)c3ccccn3)sc2c1	?	·	-3%	·	?	-178%
Cc1nc(C)c(C(=O)Nc2ccc(Oc3ccccc3)cc2)o1	?	?	32µM*	-18%	7%	5%[10 µM]
CCN(CC)S(=O)(=O)c1ccc(Cl)c(NC(=O)COC(=O)c2ccc(O)cc2)c1	-6%	·	16µM*	·	1%	·
O=C(COc1ccc(S(=O)(=O)NC2CCCCC2)cc1)N1CCN(c2cccc(Cl)c2)CC1	16µM*	-25	-1%	-20%	-2%	-22%
Cc1cccnc1N(C(=O)Nc1cccc(Cl)c1)C1=NCC(C)(C)S1	-13%	-27	15%	-12%	1%	·
Cn1c(=O)[nH]c(=O)c2c1nc(Br)n2CCSc1nnnn1-c1ccccc1	7%	-19	-3%	-7%	7%	-47%
C=CCn1c(-c2cc(OC)cc(OC)c2)n[nH]c1=S	3%	-28	22µM*	-28%	0%	-8%
CCCCC(CC)CNC(=O)CCS(=O)(=O)c1cccc2nonc12 (centres undefined)	-5%	?	?	-7%	-2%	19%
COc1ccc2oc(=N)c(-c3nnc4n3CCCCC4)cc2c1	22%	-3	?	?	6%	9%
C[C@@H]1CC[C@H]2[C@H](C)[C@H]3CC[C@H]4C5[C@@H](O)CC6=CC(=O)CC[C@]6(C)[C@H]5C[C@H]4C3C(=O)N2C1 (some centres undefined)	·	·	17%	-2%	9%	9%
COc1cc(O)c2c(O)c3c(c4c2c1[C@@]1(C4)C(C)=CCCC1(C)C)[C@H](O)[C@@]1(O)CC(=O)C(C(N)=O)=C(O)[C@]1(O)C3=O	·	·	9%[13.5 µM]	-23%	·	-6%[10 µM]
SMILES	HttQ103 aggreg	PNC inhibitor	ALDH1A1 inh	HPGD block	CBFb RUNX1 block	HTT ATP protect
CC(=O)NC1Sc2ccccc2N=C1c1ccccc1 (centres undefined)	-20%	9	25µM*	?	1%	-19%
Cc1noc(C)c1C(=O)N1CCC2(CCCN(C(=O)Nc3cccc(F)c3)C2)CC1	·	·	3%	-2%	·	4%
CCOC(=O)C(=CNc1ccc(NC2=NCC(C)S2)cc1)C(=O)OCC (centres undefined)	?	?	3%	14µM*	7%	·
Cc1ccc(NC(=O)c2[nH]cnc2C(=O)NN)cc1	3%	·	-8%	·	-29%	-62%
CC1(C)CC(=O)C2=C(C1)OC1=C(C2)C(=O)CC(C)(C)C1	10%	22	18µM*	-18%	10%	11%[10 µM]
O/N=C/c1ccccc1Oc1ccccc1	-16%	-22	?	16µM*	8%	-14%[10 µM]
CC(C)OC(=O)CSc1nnc2c(n1)[nH]c1ccc(F)cc12	13%	·	1%	·	0%	14%[10 µM]
C=C(C)[C@H]1CC=C(CO)CC1	·	·	?	-9%	-14%	-23%
Cc1noc(C)c1C(=O)N1CCC2(CCCN(c3ccncc3)C2)CC1	·	·	4%	-9%	·	2%
Cc1ccc(C(=O)OCCc2sc[n+](Cc3ccccc3)c2C)cc1	?	?	3%	·	-3%	4%[10 µM]
CC(C)OC(=O)CSc1nc2ccccc2s1	8%	-24	11µM*	16µM*	8%	11%
Cc1ccc(/C=C/C(=O)NCCc2c[nH]c3ccccc23)o1	17%	·	14µM*	·	5%	-10%
CN1N=C(C(=O)N2CCN(c3ccc([N+](=O)[O-])cc3)CC2)CCC1=O	-1%	-94*	?	-10%	-3%	·
Cc1ccc(NC(=O)CN2C(=O)S/C(=C\c3ccc(-c4cccc(C(=O)O)c4C)o3)C2=O)cc1	18%	-5	?	10µM*	-16%	10%
COCCN1C(=O)/C(=C/c2ccc(N3CCCC3)cc2)SC1=S	-13%[9.22 µM]	·	-6%	·	1%	-27%
O=C(NCc1cccs1)c1ccc(Cl)s1	-14%	-3	10%	16µM*	11%	0%[0.074 µM]
Cc1cc(C)nc(N2CCCC(C(=O)NNC(=O)c3ccncc3)C2)n1 (centres undefined)	0%[9.22 µM]	·	·	·	7%	0%[10 µM]
O=C(CCSc1ccccc1)N1CCN(c2ccccc2)CC1	7%	·	3%	·	4%	-18%
COc1ccc(C(C)=O)cc1CSc1nnc(-c2ccc(Cl)cc2)n1-c1ccccc1	5%	-12	10µM*	-23%	-1%	-25%
CC(C)(C)c1[nH]c2ccccc2c1/C=N/O	4%	7	10%	2µM*	-4%	13%[10 µM]
O=C(OCc1nc2ccccc2s1)[C@@H]1CCCN1S(=O)(=O)c1ccccc1F	9%	?	7.9µM*	-16%	10%	1%
Cc1ccc(C)c(-n2nnnc2SCC(=O)c2ccc3c(c2)NC(=O)CO3)c1	-19%	-11	0.63µM*	-27%	5%	-21%
CSCC[C@H](N)C(=O)N[C@@H](CO)C(=O)N[C@@H](CCCN=C(N)N)C(=O)N1CCC[C@H]1C(=O)N[C@@H](C)C(=O)N[C@@H](CS)C(=O)N1CCC[C@H]1C(=O)N[C@@H](CC(N)=O)C(=O)N[C@@H](CC(=O)O)C(=O)N[C@@H](CCCCN)C(=O)N[C@@H](Cc1ccc(O)cc1)C(=O)N[C@@H](CCC(=O)O)C(=O)O	·	·	·	·	4%	·
